Among the test systems are SR leukemia; RPMI-8226 leukemia; OVCAR-5 ovarian; OVCAR-4 ovarian; SK-OV-3 ovarian; IGROV1 ovarian; OVCAR-3 ovarian; HS 578T breast; NCI/ADR-RES ovarian; T-47D breast; BT-549 breast; MDA-MB-435 melanoma; SW-620 colon; MCF7 breast; HCT-116 colon; HCC-2998 colon; KM12 colon; OVCAR-8 ovarian.
Common to all, as to assay: NCI-60 one-dose screen, 48 h (100 = growth as untreated, 0 = no growth, -100 = all killed)
Details in all cases: 10 µM unless noted

Each structure is given as a SMILES string. This is part of a sample that, as a whole, favours compounds with a hit. Of some 83,000 tested, about 20% had one in any assay.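 Growth was measured after 48 h exposure to one concentration of compound in 96-well plates. Values under 10 count as active.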 Values without a mark were called inactive. Active and inactive are the calls of the source.

Regarding `COc1ccc(CNc2nccnn2)cc1`, the growth in the assay with SR leukemia is 52.1%; in the assay on RPMI-8226 leukemia it was 108%; in the assay on OVCAR-5 ovarian it was 96.4%; in the assay with OVCAR-4 ovarian, 111%; with SK-OV-3 ovarian it was 109%; in the assay with IGROV1 ovarian, 101%. In addition, the growth is 105% with OVCAR-3 ovarian; 111% in the assay with HS 578T breast; 99.4% in the assay on NCI/ADR-RES ovarian; 105% in the assay on T-47D breast; 114% in the assay with BT-549 breast; 102% in the assay on MDA-MB-435 melanoma. The growth with SW-620 colon is 104%; in the assay on MCF7 breast it was 99.4%; in the assay on HCT-116 colon, 101%; with HCC-2998 colon it was 98.7%; in the assay with KM12 colon, 99.3%.

For `C/C(=C(/c1ccc(O)cc1)c1ccc(OCCN(C)C)cc1)c1ccccc1`, the growth is 63.7% in the assay on SR leukemia; 85.1% in the assay on RPMI-8226 leukemia; 87.6% in the assay on OVCAR-5 ovarian; 83.2% with OVCAR-4 ovarian; 90.2% in the assay on SK-OV-3 ovarian; 90.2% in the assay with OVCAR-3 ovarian. Further, the growth was 90% in the assay with HS 578T breast; 81.3% in the assay on NCI/ADR-RES ovarian; 42.6% with T-47D breast; 92.4% in the assay on BT-549 breast; 77.2% in the assay with MDA-MB-435 melanoma; 101% with SW-620 colon. The growth was 32.6% with MCF7 breast, 68.4% with HCT-116 colon, 97.8% in the assay with HCC-2998 colon and 81.1% in the assay on KM12 colon.

With `CNC(=S)N/N=C/CSC/C=N/NC(=S)NC`, the growth was 6.29% (active) with SR leukemia; 63.7% in the assay on RPMI-8226 leukemia; 89.8% in the assay with OVCAR-5 ovarian; 76.1% with OVCAR-4 ovarian; 80.5% in the assay with SK-OV-3 ovarian; 9.24% (active) in the assay with IGROV1 ovarian. In addition, the growth with OVCAR-3 ovarian is 32.3%; with HS 578T breast, 107%; in the assay on NCI/ADR-RES ovarian it was 97.9%; with T-47D breast it was 33.2%; in the assay with BT-549 breast it was 96.8%; with MDA-MB-435 melanoma, 81.7%. The growth in the assay on SW-620 colon is 64.5%; in the assay with MCF7 breast, 3.33% (active); in the assay on HCT-116 colon, 63.3%; in the assay with HCC-2998 colon, 97.6%; in the assay on KM12 colon, 75.9%.

Consider `COc1ccc2nc3cc(Cl)ccc3c(N3CCN(c4ccnc(N5CCN(C)CC5)n4)CC3)c2c1`, for which the growth with SR leukemia was -26.9% (active); with RPMI-8226 leukemia it was 11.2%; in the assay with OVCAR-8 ovarian, 41.2%; in the assay on OVCAR-5 ovarian, 81.4%; with OVCAR-4 ovarian, 46.2%; with IGROV1 ovarian it was 72.9%. Also, the growth in the assay with OVCAR-3 ovarian is -39.4% (active); with HS 578T breast it was 106%; with NCI/ADR-RES ovarian, 84.9%; with BT-549 breast it was 55.5%; in the assay with MDA-MB-435 melanoma it was 66.5%; in the assay with SW-620 colon it was -55.1% (active). The growth in the assay with MCF7 breast is -55.8% (active); in the assay with HCT-116 colon, -62.4% (active); in the assay with HCC-2998 colon, 8.43% (active); with KM12 colon it was 36%.

Consider `CCC(C)[C@@H]1NC(=O)[C@@H]2CCCN2C(=O)[C@H](Cc2ccccc2)NC(=O)[C@@H]2CCCN2C(=O)[C@H](Cc2ccccc2)NC(=O)[C@@H]2CCCN2C(=O)[C@H](Cc2ccccc2)NC1=O` (stereo not given in full), for which the growth is 83.7% in the assay with SR leukemia; 113% in the assay on OVCAR-8 ovarian; 105% with OVCAR-5 ovarian; 106% with OVCAR-4 ovarian; 103% in the assay with SK-OV-3 ovarian; 120% in the assay with IGROV1 ovarian. Further, the growth in the assay with OVCAR-3 ovarian was 126%; in the assay with HS 578T breast it was 106%; with NCI/ADR-RES ovarian, 112%; in the assay on T-47D breast, 98.9%; in the assay on BT-549 breast it was 109%; in the assay on MDA-MB-435 melanoma, 112%. The growth in the assay with SW-620 colon was 105%; in the assay on MCF7 breast, 87.5%; in the assay with HCT-116 colon, 113%; in the assay with HCC-2998 colon, 106%; with KM12 colon, 121%.

Turning to `O=C(/C=C/c1ccc(B(O)O)cc1)/C=C/c1ccc(B(O)O)cc1`, the growth in the assay with SR leukemia is 8.8% (active); in the assay with RPMI-8226 leukemia, -23.5% (active); in the assay on OVCAR-8 ovarian it was 72.2%; in the assay on OVCAR-5 ovarian, 92.8%; in the assay on SK-OV-3 ovarian it was 46.8%; with IGROV1 ovarian it was -73.3% (active). Moreover, the growth in the assay on OVCAR-3 ovarian was 27.8%; with HS 578T breast it was 4.54% (active); with NCI/ADR-RES ovarian, 91.7%; in the assay on T-47D breast it was 27%; in the assay with BT-549 breast it was -11.8% (active); in the assay with MDA-MB-435 melanoma, -46.6% (active). The growth with SW-620 colon was -25.2% (active); with MCF7 breast, 3.78% (active); with HCT-116 colon, -94.4% (active); with HCC-2998 colon it was -77.1% (active); with KM12 colon, -86.7% (active).

In the case of `Cn1c(=O)c2[nH]c(C(O)C(O)C(O)C(O)CO)nc2n(C)c1=O` (stereo not given), the growth in the assay on SR leukemia was 105%; in the assay with RPMI-8226 leukemia, 110%; in the assay on OVCAR-8 ovarian, 108%; in the assay with OVCAR-5 ovarian, 101%; with OVCAR-4 ovarian, 116%; in the assay on IGROV1 ovarian, 106%. In addition, the growth was 109% with OVCAR-3 ovarian; 107% in the assay with HS 578T breast; 100% with NCI/ADR-RES ovarian; 90.8% in the assay with T-47D breast; 108% with BT-549 breast; 108% with MDA-MB-435 melanoma. Moreover, the growth in the assay on SW-620 colon is 102%; in the assay with MCF7 breast, 97.9%; with HCT-116 colon it was 106%; in the assay on HCC-2998 colon, 103%; in the assay with KM12 colon, 101%.

`COCCOC(=O)C1=C(C)NC(=S)NC1c1ccc2c(c1)OCO2` (stereo not given): the growth in the assay on SR leukemia is 95.5%; with RPMI-8226 leukemia, 105%; in the assay on OVCAR-8 ovarian it was 102%; with OVCAR-5 ovarian it was 109%; in the assay with OVCAR-4 ovarian, 103%; in the assay with IGROV1 ovarian it was 105%. Moreover, the growth with OVCAR-3 ovarian was 111%; with HS 578T breast, 104%; with NCI/ADR-RES ovarian it was 103%; with BT-549 breast it was 109%; in the assay on MDA-MB-435 melanoma it was 104%; in the assay with SW-620 colon, 106%. The growth in the assay on MCF7 breast is 89.6%; in the assay with HCT-116 colon, 103%; in the assay on HCC-2998 colon, 109%; in the assay with KM12 colon it was 100%.

On to `COc1ccc2nc(NC(=O)c3cccnc3Nc3cc(OC)c(OC)c(OC)c3)sc2c1`, for which the growth is -12.6% (active) in the assay with SR leukemia; -1.38% (active) with RPMI-8226 leukemia; -10.3% (active) with OVCAR-8 ovarian; -65.5% (active) in the assay on OVCAR-4 ovarian; -40.4% (active) with SK-OV-3 ovarian; 68.6% in the assay with IGROV1 ovarian. The growth in the assay with OVCAR-3 ovarian is -62.5% (active); in the assay on HS 578T breast it was 44.5%; in the assay with NCI/ADR-RES ovarian, 4.41% (active); in the assay on T-47D breast, -7.17% (active); with BT-549 breast it was -90.5% (active); with MDA-MB-435 melanoma, 7.52% (active). The growth is 27.8% in the assay on SW-620 colon; 8.16% (active) in the assay with MCF7 breast; -2.4% (active) in the assay on HCT-116 colon; 77.8% with HCC-2998 colon; 11.9% in the assay with KM12 colon.

The values above are taken from PubChem BioAssay (NCI).
